The list shows a part of the results. How many sequences the whole screen found active is unknown.
Target: furin, P09958
Assay: furin cleavage Z-score vs untreated control; higher = more cleavage, active = 3.5 or more, inactive = 1 or less, 8 variable residues between constant flanks
Summary of the method: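 Abundance of DNA freed from bead-bound 8-mer peptide–cDNA fusions by purified furin was measured as sequencing read counts after PCR adapter tagging. Cutting ran 7.5, 15 or 30 min in 0.01 ml of 50 mM HEPES pH 7.5 with CaCl2 and NaCl at 1:10 enzyme:substrate. The cleavage Z-score expresses these log counts against furin-free reactions after lowess adjustment and median absolute deviation scaling.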

Chain of furin, P09958 (P09958 whole entry): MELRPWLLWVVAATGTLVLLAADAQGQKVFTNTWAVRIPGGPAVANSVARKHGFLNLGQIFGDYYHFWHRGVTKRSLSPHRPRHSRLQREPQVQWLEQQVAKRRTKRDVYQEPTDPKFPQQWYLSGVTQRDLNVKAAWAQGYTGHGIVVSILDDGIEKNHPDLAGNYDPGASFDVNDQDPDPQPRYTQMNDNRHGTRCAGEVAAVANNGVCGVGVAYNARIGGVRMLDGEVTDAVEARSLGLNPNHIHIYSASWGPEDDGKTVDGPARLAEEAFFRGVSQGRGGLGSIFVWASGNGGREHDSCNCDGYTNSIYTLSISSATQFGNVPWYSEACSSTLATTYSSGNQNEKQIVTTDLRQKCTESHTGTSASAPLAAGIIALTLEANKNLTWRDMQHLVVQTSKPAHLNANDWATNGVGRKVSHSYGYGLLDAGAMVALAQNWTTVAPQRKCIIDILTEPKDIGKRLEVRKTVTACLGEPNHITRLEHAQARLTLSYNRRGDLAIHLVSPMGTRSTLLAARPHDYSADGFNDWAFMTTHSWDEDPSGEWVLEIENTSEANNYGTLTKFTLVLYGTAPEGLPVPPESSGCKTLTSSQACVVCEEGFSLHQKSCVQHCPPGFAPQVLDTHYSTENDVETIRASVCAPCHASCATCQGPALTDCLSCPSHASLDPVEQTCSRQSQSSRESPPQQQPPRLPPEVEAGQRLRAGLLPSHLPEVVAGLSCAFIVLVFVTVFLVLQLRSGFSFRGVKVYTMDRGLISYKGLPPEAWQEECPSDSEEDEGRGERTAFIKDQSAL

Sequence	furin cleavage Z-score (7.5 min)	furin cleavage Z-score (15 min)	furin cleavage Z-score (30 min)
CADCEVVTSTAGNASASA [HC2300]	0.556 (inactive)	0.654 (inactive)	-0.729 (inactive)
CAQVCCSMSYAGNASASA [HC2002]	-0.191 (inactive)	-0.875 (inactive)	0.558 (inactive)
CAMEECSQELAGNASASA [HC1752]	0.357 (inactive)	-0.13 (inactive)	-0.468 (inactive)
CAVGIFRAAVAGNASASA [HC749]	-0.179 (inactive)	-0.141 (inactive)	0.209 (inactive)
CAARVCSCLWAGNASASA [HC525]	-1.84 (inactive)	-1.52 (inactive)	1.13
CAEKEVPCHRAGNASASA [HC2454]	0.758 (inactive)	-0.375 (inactive)	1.43
CATLRRYKRHAGNASASA [FS-964]	11.2 (active)	10.9 (active)	8.76 (active)
CAHEGREKRHAGNASASA [FS-1630]	7.09 (active)	9.28 (active)	8.39 (active)
CALLWRQEMGAGNASASA [HC1276]	1.14	0.0716 (inactive)	0.841 (inactive)
CADQRPYCWHAGNASASA [HC401]	0.793 (inactive)	-0.215 (inactive)	1.33
CALLRRQIRTAGNASASA [FS-1642]	6.82 (active)	8.8 (active)	8.78 (active)
CAPTGREKRPAGNASASA [FS-75]	0.811 (inactive)	0.063 (inactive)	0.807 (inactive)
CAGIDPNIRTAGNASASA [HC797]	-1.41 (inactive)	-0.301 (inactive)	-1.74 (inactive)
CAETPCHRPSAGNASASA [HC2338]	-0.427 (inactive)	-0.0389 (inactive)	1
CAEILLGPADAGNASASA [HC665]	0.796 (inactive)	-1.29 (inactive)	0.764 (inactive)
CATEMEECSQAGNASASA [HC1798]	1.39	-0.469 (inactive)	-0.647 (inactive)
CAEVVTSTWQAGNASASA [HC2262]	0.0156 (inactive)	-1.35 (inactive)	-0.305 (inactive)
CANRCRMLRSAGNASASA [FS-469]	2.76	3.91 (active)	2.25
CAQRRRQLRSAGNASASA [FS-1254]	9.6 (active)	10.8 (active)	7.49 (active)
CAQRRRQRRPAGNASASA [FS-1557]	0.0891 (inactive)	-1.68 (inactive)	0.0903 (inactive)
CAMKNRFLRSAGNASASA [FS-1645]	7.49 (active)	7.31 (active)	7.79 (active)
CASRCRFLRSAGNASASA [FS-1086]	4.82 (active)	4.36 (active)	4.8 (active)
CAEVEVPCHRAGNASASA [HC2450]	1.03	0.836 (inactive)	1.62

Sequence	furin cleavage Z-score (7.5 min)	furin cleavage Z-score (15 min)	furin cleavage Z-score (30 min)
CACVPCHRPSAGNASASA [HC2320]	-1.73 (inactive)	2.15	-0.71 (inactive)
CAGGPLTNSRAGNASASA [HC1502]	-0.097 (inactive)	1.45	0.841 (inactive)
CAENVVCCSMAGNASASA [HC2141]	-0.000681 (inactive)	-0.718 (inactive)	1.03
CARCRRLVREAGNASASA [FS-3185]	8.42 (active)	9.96 (active)	8.44 (active)
CAEPSRLVREAGNASASA [FS-1452]	3.98 (active)	5.86 (active)	4.45 (active)
CARCRRQFQEAGNASASA [FS-1887]	0.189 (inactive)	1.16	1.9
CADREVLYREAGNASASA [HC1009]	1.17	0.738 (inactive)	0.787 (inactive)
CARIKRDSQGAGNASASA [FS-2338]	12.5 (active)	13.5 (active)	10.5 (active)
CARLVRESSGAGNASASA [FS-2999]	-0.00522 (inactive)	1.39	1.91
CARWKRDSSGAGNASASA [FS-3176]	10.7 (active)	12 (active)	10.2 (active)
CARQCRSSQGAGNASASA [FS-2288]	1.61	0.149 (inactive)	1.21
CARDSRSSGGAGNASASA [FS-2906]	-0.675 (inactive)	-1.21 (inactive)	-0.52 (inactive)
CARPKRYNSGAGNASASA [FS-2437]	0.95 (inactive)	0.51 (inactive)	1.14
CAKPGIYRFVAGNASASA [HC908]	1.16	-1.32 (inactive)	2.33
CAGVVCAAILAGNASASA [HC1108]	0.833 (inactive)	1.01	1.2
CAVIDCNTCVAGNASASA [HC886]	-1.17 (inactive)	-0.722 (inactive)	-1.34 (inactive)
CAGPDQRPYCAGNASASA [HC400]	0.515 (inactive)	0.00682 (inactive)	0.075 (inactive)
CAVGRRYRRTAGNASASA [FS-387]	11.6 (active)	9.35 (active)	8.06 (active)
CAVATDALMTAGNASASA [HC878]	-0.06 (inactive)	-0.775 (inactive)	0.231 (inactive)
CAVPQRHRRTAGNASASA [FS-1432]	10.8 (active)	9.86 (active)	9.48 (active)
CAQPRRHRRPAGNASASA [FS-1250]	0.282 (inactive)	1.35	0.113 (inactive)
CAPGRRRRRTAGNASASA [FS-1381]	7.92 (active)	8.84 (active)	6.67 (active)
CARGRREARRAGNASASA [FS-2936]	6.61 (active)	7.38 (active)	6.43 (active)

Source: the supplement of paper PMC3545927
